# Screening data as filed in PubChem BioAssay.
# aSyn UTR act = Activators via SNCA 5'UTR binding, MLPCN; alpha-synuclein 5'UTR reporter, activators screen; activity score, % (tested at 7.5 µM), hits read low; actives 7.1% (n = 300,000); in the data active means activity score below about -60%
# Numbers without * were called inactive. A selection follows.
SMILES,aSyn UTR act
CC1CCCN(c2ncnc3c2cnn3-c2ccc(Cl)cc2)C1 (stereo unspecified),98.0
CCc1cc2c(=O)c(-c3nc(C)cs3)coc2cc1O,-145.2*
COc1cc(Cl)ccc1OCc1cc(C(=O)NC(C)Cc2cccnc2)no1 (stereo unspecified),-96.5*
Cc1ccc(SCC(=O)c2ccc[nH]2)cc1,-126.5*
Clc1ccc(N=NN2CCOCC2)cc1,-70.4*
CC1CCN(C(=O)CSc2nc3ccccc3[nH]2)CC1,-105.1*
Nc1nnnn1/N=C/C=C/c1ccccc1,-115.3*
CC1(C)CC(=O)C(C=Nc2ccc3c(c2)OCO3)=C(O)C1,-70.9*
Cc1ccc(C)c(NC(=O)c2cc3ccccc3o2)c1,-171.6*
C[C@H]1O[C@@H](O[C@H]2[C@@H](O)C[C@H](O[C@H]3[C@@H](O)C[C@H](O[C@H]4CC[C@@]5(C)[C@H](CC[C@@H]6[C@@H]5C[C@@H](O)[C@]5(C)[C@@H](C7=CC(=O)OC7)CC[C@]65O)C4)O[C@@H]3C)O[C@@H]2C)C[C@H](O)[C@@H]1O,112.5
COC(=O)C(Cc1ccc(O)cc1)N1Cc2ccccc2C1=O (stereo unspecified),-144.4*
Cc1ccc(NC(=O)c2cc(=O)c3ccccc3o2)c(C)c1,-95.9*
COc1ccc(N=C2S/C(=C\c3ccc(Cl)c([N+](=O)[O-])c3)C(=O)N2CCN(C)C)cc1,80.6
COc1ccc(CNC(=O)c2nc(S(=O)(=O)Cc3ccccc3)ncc2Cl)cc1,48.8
Nc1c(S(=O)(=O)c2cccc(Cl)c2)c2nc3ccccc3nc2n1/N=C/c1ccc(O)c(O)c1,88.8
c1ccc(-n2nnc3c(N4CCOCC4)ncnc32)cc1,75.0
c1cc2c(cc1-c1csc(NNC3=NCCCCC3)n1)OCCO2,-70.0*
CC(C)N1C(=O)/C(=C/c2nc3ccccc3c(=O)n2-c2ccccc2)c2ccccc21,-66.5*
S=C1NC2=C(CCCC2=C2SCCS2)C(c2ccccc2)N1 (stereo unspecified),-324.3*
Cc1cc(N2CCOCC2)nc2ccc(NC(=O)CCC(=O)N3CCCCC3)cc12,-90.3*
O=C(NC1CCCCC1)C(=S)NCc1ccccc1,-71.1*
O=C(Nc1nccs1)c1cccc(NC(=O)C(F)(F)F)c1,-85.7*
COc1ccc(Oc2ccc(/C=C/C(=O)c3ccc(O)cc3)cc2[N+](=O)[O-])cc1,-97.1*
COc1cc(C2NC(=S)NC(C)=C2C(=O)Nc2ccc(C)cc2)ccc1O (stereo unspecified),-170.8*
COc1ccc(C)c2sc(=NC(=O)c3ccccc3)n(C)c12,-265.6*
SMILES,aSyn UTR act
O=C(COc1ccccc1Br)Nc1ccc2c(c1)OCCCO2,-133.2*
Cc1ccsc1/C=N/N1CCN(c2ccccn2)CC1,-93.9*
O=C(Nc1cccc(-c2ccc(N3CCCCC3)nn2)c1)C(F)(F)F,96.2
Cc1cccc(C)c1NC(=O)/C(C#N)=C/c1ccc(-c2ccc(C(=O)O)cc2)o1,-127.1*
CCCCC(=O)NC(c1ccc(Cl)cc1Cl)c1ccc2cccnc2c1O (stereo unspecified),91.6
COc1ccc2c(CC(=O)Nc3nccs3)coc2c1,-101.3*
CSc1ccccc1OCc1cc(C(=O)N2CCCC(C)C2)no1 (stereo unspecified),-134.3*
O=C(NNC(=S)NC1CCCCC1)c1ccc2c(c1)OCO2,-77.9*
CC(/C=C/c1ccc2c(c1)OCO2)=N/NC(=O)CNc1ccc(C)cc1,-61.8*
O=C(NCc1ccccc1)c1c[nH]c2cc3c(cc2c1=O)OCCO3,-183.5*
CCCC(=O)n1nc(-c2ccc(Cl)cc2)nc1SC,-84.1*
O=C(Nc1ccc(N2CCCC2)cc1)c1cccc(Cl)c1,-137.0*
Cc1ccc2c(c1C)NC(=O)CC(c1ccccc1O)=N2,-83.1*
CC(=O)NCc1ccc(-c2csc(-c3cccs3)n2)cc1,-125.6*
CCOC(=O)C(CC(=O)c1ccccc1)CC(=O)c1ccccc1,-105.5*
CCOC(=O)CSc1nc2ccccc2c(=O)n1NC(=O)c1ccccc1,-65.9*
Cc1ccc(NC(=O)c2ccc3c(=O)n4c(nc3c2)CCCCC4)nc1,-71.7*
Cc1cc(C(=O)CSc2nc3ccccc3o2)c(C)n1C1CC1,-164.5*
Cc1ccccc1C(=O)NCCCc1ccccc1,-83.8*
COC(=O)Nc1nnc(-c2ccc(OC)cc2)s1,-76.2*
CC(C)N1C(=O)S/C(=C\c2ccc(-c3ccc(Cl)c(C(=O)O)c3)o2)C1=O,-127.7*
CCc1nc(SCC#N)c(C#N)cc1C,68.5
CCCc1nc(-c2ccc(-c3ccc(F)cc3)cc2)no1,-144.5*
Cc1nc(C(=O)NNC(=O)c2c(-c3c(Cl)cccc3Cl)noc2C)cs1,62.7
Cc1ccccc1N=C1NN=C(c2ccccc2F)CS1,-171.3*
SMILES,aSyn UTR act
COc1ccc2nc(NC(=S)NC(=O)c3ccco3)sc2c1,-132.7*
Oc1sc(C=Nc2ccccc2)c2ccccc12,-254.0*
Cc1[nH]n(C(N)=S)c(=O)c1N=Nc1ccc2ccccc2c1,-146.7*
Nc1cccc(/C=C/c2ccncc2)c1,-68.0*
COc1ccc(NS(=O)(=O)c2ccc(N3CCCC3)c(NC(=S)Nc3cccc(C)c3C)c2)cc1,-132.5*
Cc1nn(-c2ccccc2)c2sc(C(=O)N3CCCCC3)cc12,-67.7*
CCOC(=O)c1sc(NC(=O)Nc2ccc(Cl)cc2)nc1C,-175.1*
O=C(/C=C/c1cccnc1)c1ccc(NC(=O)c2cccc(Br)c2)cc1,-103.2*
CCOc1cccc(/C=N/NC(=S)Nc2cc(S(=O)(=O)N3CCOCC3)ccc2N2CCOCC2)c1O,80.8
O=[N+]([O-])c1ccc(-c2ccc(/C=N/O)o2)cc1,-95.3*
CCCSc1nnc(Nc2ccccc2C)s1,-95.8*
CN(Cc1c(F)cccc1Cl)C(=O)CNC(=O)c1sc2ccccc2c1Cl,-66.4*
Brc1ccc(OCc2nc3ccccc3[nH]2)cc1,-213.6*
COc1ccc(NC(=O)c2cc(Br)c(Br)s2)cn1,-69.1*
O=c1c2[nH]c3ccccc3c2ncn1C1CCCCC1,-91.2*
CCc1ccc2nc(NC(=O)c3cc(C)on3)sc2c1,-66.1*
COc1ccc(OCc2cc(C(=O)N3CCOCC3)no2)c(Cl)c1,-81.8*
CCN(CC)c1ccc(C=Nc2ccc(N(C)C)cc2)c(O)c1,-83.3*
Fc1ccc(-c2csc(N3CCOCC3)n2)cc1,-129.3*
O=C(O)c1ccc(/C=C/c2ccc3cccc(O)c3n2)cc1,-187.7*
CCCCCn1cnc2sc(-c3ccccc3)cc2c1=O,-298.6*
COc1ccc(OCc2cc(C(=O)NC(C)Cc3cnccn3)no2)c(Cl)c1 (stereo unspecified),-143.8*
O=C(Nc1nnc(CC2=CCCCC2)s1)c1cccs1,-92.7*
Fc1ccc(COc2ccc(-c3nnco3)cc2)c(Cl)c1,-96.4*
CCOC(=O)c1sc(N/N=C/c2cccc(C)c2)nc1C,-175.3*
Oc1ccc(Br)cc1-c1cc(-c2ccccc2F)[nH]n1,-74.2*
Cc1ccc(-c2noc(-c3cc4ccccc4oc3=O)n2)cc1,-80.0*
CC(=O)c1cccc(OCc2cc(C(=O)N3C[C@@H](C)O[C@@H](C)C3)no2)c1,-75.3*
CCOC(=O)c1c(CSc2ccc(CC)cc2)oc2ccc(O)c(CN(C)C)c12,65.6
O=C(CCN1CCc2ccccc21)c1ccc2c(c1)OCCO2,-154.7*
